Bioassay records (PubChem)
Most compounds without a hit are left out; they make up all but 3% or so of the library.
Nrf2 activator: qHTS of Nrf2 Activators; AREc32 ARE-luciferase reporter (MCF7-derived line), luminescence, 24 h; Potency, µM (doses to about 46.1 µM), actives largely listed as activators; actives 0.31% (n = 410,000); AID 624171, 2012; also: nearly all actives have a fitted effect of over 65% in size
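Cells of the AREc32 ARE-luciferase line are plated in OPTI-MEM containing 5% FBS and left overnight at 37 deg C. Compounds are pinned in, incubation continues 24 hr, and firefly luciferase signal is then measured.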
D3 ag: qHTS of D3 Dopamine Receptor Agonist: qHTS | D(3) dopamine receptor (Homo sapiens), P35462 | D3R DiscoveRx beta-arrestin cells, luminescence, 90 min | max activation, % | actives 0.58% (n = 410,000); in the data active = max activation above about 30%
Target sequence (P35462 whole entry, looked up): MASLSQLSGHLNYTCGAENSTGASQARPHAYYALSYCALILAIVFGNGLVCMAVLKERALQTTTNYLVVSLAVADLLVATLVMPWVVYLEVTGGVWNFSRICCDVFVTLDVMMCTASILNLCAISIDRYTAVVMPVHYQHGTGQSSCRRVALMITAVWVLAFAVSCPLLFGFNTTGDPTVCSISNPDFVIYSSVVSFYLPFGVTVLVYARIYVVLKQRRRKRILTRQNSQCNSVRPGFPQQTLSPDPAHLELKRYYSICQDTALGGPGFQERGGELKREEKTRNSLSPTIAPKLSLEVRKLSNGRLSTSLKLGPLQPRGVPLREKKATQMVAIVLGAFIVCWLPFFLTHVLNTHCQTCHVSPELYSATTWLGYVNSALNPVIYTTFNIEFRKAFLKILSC
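Agonist mode: compounds and dopamine controls were applied to plated cells for 90 min at 37 degrees C after an overnight attachment at 1500 cells/well. Luminescent read-out followed 30 - 60 minutes at room temperature with DiscoveRx detection reagent.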
D3 antag: qHTS of D3 Dopamine Receptor Antagonist: qHTS. D(3) dopamine receptor (Homo sapiens), P35462. D3R cells, DiscoveRx beta-arrestin luminescence, antagonist mode; stronger effect = lower value. max response, negative = inhibition, %. actives 2.5% (n = 360,000). AID 652054, 2013; in the data active = max response below about -50%; inconclusive = no clear call, values can overlap the other calls
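Cells expressing the human receptor were seeded at 1500 cells/well, incubated overnight at 37 degrees C in 5% CO2, then exposed to library compounds with dopamine controls for 90 minutes at 37 degrees C before luminescent detection.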
Glioma ERSR ind: qHTS for Inducers of the Endoplasmic Reticulum Stress Response (ERSR) in Human Glioma: qHTS. U87-MG GRP78 promoter luciferase reporter, 16 h. Potency, µM, usual class: activators. actives 0.02% (n = 420,000). AID 602332, 2012; also: series mostly up to about 76 µM; nearly all actives have a fitted effect of over 35% in size
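ERSR induction read as luciferase luminescence (Bright-Glo, 10 min at room temperature) in stably transfected human U87-MG glioma cells exposed to compounds for 16 h, using GRP78 as sensor.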
Large screens that a line does not name were inactive; ! = not confirmed by another sample. Unless noted, calls follow the shape of the dose curve; as a rule, active = well fitted curve in the direction sought with a large enough effect; inconclusive = small, poorly fitted or top-dose-only effect, or another doubt; inactive = no such curve, though single readings can be large; an effect the other way counts as inactive or inconclusive.

CC(C)c1ccc(/C=C(\c2nc3ccccc3[nH]2)S(=O)(=O)c2ccccc2)cc1	Nrf2 activator inconclusive, D3 antag -73
CN1CCCC(CNC(=O)c2cnn(-c3ncc4c(n3)-c3ccccc3CC4)c2C2CC2)C1 (configuration not stated)	none (no result: Nrf2 activator, D3 ag, D3 antag)
O=C(Nc1cccc(Cl)c1)OCC#CCCl	none (no result: Nrf2 activator, D3 ag, D3 antag)
CS(=O)(=O)c1ccc2nc(NC(=O)Nc3ccc(Cl)c(Cl)c3)sc2c1	D3 ag 55
CCOC(=O)c1c(CN2CCN(C)CC2)oc2ccc(OC)cc12	D3 antag -57
CCCCC(CC)COC(=O)CC(C(=O)OCC(CC)CCCC)S(=O)(=O)O (configuration not stated)	none (no result: Nrf2 activator, D3 antag)
COc1ccc(CCNc2nc(-c3ccc(OC)c(OC)c3)cc(C(F)(F)F)n2)cc1OC	D3 ag 38 (no result: D3 antag)
Cc1cccc(NC(=O)[C@H](NC(=O)[C@@H]2Cc3ccccc3CN2)c2ccccc2)c1	D3 antag -89
COCCNc1nc(NCCOc2ccccc2Cl)c2sc(-c3ccccc3)cc2n1	D3 ag 58
CN(CC(=O)NC1CCN(Cc2ccccc2)CC1)S(=O)(=O)c1ccc(Cl)cc1	D3 antag inconclusive
Nc1nc(N2CCN(C(c3ccccc3)c3ccccc3)CC2)n[nH]1	none
COc1cc(OC)c(OC)cc1/C=C1/Cc2ccccc2C1=O	Nrf2 activator 5.6µM
Cc1ccc(S(=O)(=O)/N=C2\C=C(NS(=O)(=O)c3ccccc3)C(=O)c3ccccc32)cc1	none
CCCC(=O)Nc1nc2ccc3nc(C)sc3c2s1	none
COc1cc(NC(=O)c2cc(-c3cccnc3)nc3ccc(Br)cc23)cc(OC)c1	D3 ag 36
Cc1ccc(Nc2nc(-c3ccccc3)nc3ccccc23)cc1	none (no result: D3 antag)
COc1ccc(N2CC(NC(=O)c3c(F)cccc3Cl)CC2=O)cc1OC (configuration not stated)	none (no result: D3 antag)
OC(COc1ccc(Br)cc1)CN1CCN(c2ccccc2)CC1 (configuration not stated)	D3 antag -51
Cc1cccc(NC(=S)NC(=O)c2cc(-c3ccccc3)nc3ccccc23)c1	D3 antag -54
CCCCCCSc1cccc(-c2nc3ccccn3c2NCc2ccccc2)c1	D3 ag 96!
O=C(C1CCC(CNS(=O)(=O)c2cccs2)CC1)N1CCN(c2ccc(F)cc2)CC1 (configuration not stated)	D3 ag 45.4
C/C(=C\c1ccc(N)cc1)c1nc2ccccc2[nH]1	none
O=C(c1c(F)cccc1F)N1CCCC(c2nc(-c3ccc(Cl)cc3)no2)C1 (configuration not stated)	none
O=c1c2ccc([N+](=O)[O-])cc2ncn1CCOc1cccc(Br)c1	D3 ag 32
C(=C\c1ccccc1)/CN1CCN(C(c2nnnn2C2CCCC2)C2CC2)CC1 (configuration not stated)	D3 antag inconclusive
Cc1ccc(NC(=O)CSc2nnnn2C)cc1S(=O)(=O)N(C)C	none
CSc1ccc(CCNC(=O)CN2C(=O)COc3ccc(S(=O)(=O)N4CCCCCC4)cc32)cc1	none (no result: D3 antag)
CCn1c2ccccc2c2cc(/C=C3\C=Cc4ccccc43)ccc21	none (no result: Nrf2 activator, D3 ag, D3 antag)
COc1ccc(N2CCN(C(=O)Cn3nc(Cc4cccnc4)c4ccccc4c3=O)CC2)cc1	D3 ag 70 (no result: D3 antag)
CC(C)(C)c1ccccc1OCC(O)CN1CCN(c2ccccn2)CC1 (configuration not stated)	D3 antag inconclusive
CCC[C@@H](CN1CCC[C@H]1CN1C(N)=NC[C@@H]1Cc1ccccc1)N1C[C@@H]([C@H](C)CC)N(CCc2ccc(Cl)c(Cl)c2)C1=N	D3 antag -64
Cc1ccc(S(=O)(=O)Nc2nc3ccccc3nc2Nc2cccc(S(=O)(=O)N3CCCC3)c2)cc1	D3 ag 32
O=C(CCl)c1ccc2c(c1)CCCC2	none (no result: Nrf2 activator, D3 ag, D3 antag)
Cc1c(C(=O)Nc2ccc(F)c(F)c2)oc2ccc(S(=O)(=O)N3CCC4(CC3)OCCO4)cc12	D3 ag 31 (no result: D3 antag)
COC1=CC(=O)c2ccccc2C1=O	D3 antag -71
Cc1ccccc1NC(=O)/C(C#N)=C\c1ccsc1	Nrf2 activator 8.9µM
O=C1CCCC2=C1C(c1ccc(Cl)cc1)N1C(=O)CCSC1=N2 (configuration not stated)	none
CC(Oc1ccc(F)cc1)C(=O)N(Cc1ccccc1)c1c(N)n(Cc2ccccc2)c(=O)[nH]c1=O (configuration not stated)	none
CO[C@@H]1[C@H](OC(=O)/C=C/C=C/C=C/C=C/C(=O)O)CC[C@]2(CO2)[C@H]1[C@@]1(C)O[C@@H]1CC=C(C)C	none (no result: Nrf2 activator, D3 antag, Glioma ERSR ind)
CC(=O)Nc1ccccc1-c1nc(CNC(=O)c2ccc(-n3cccn3)cc2)c(C)o1	none (no result: Nrf2 activator, D3 ag, D3 antag)
COc1ccc(NC2=Nc3ccccc3N[C@@]23C[C@H]2CCCC(=O)N4CC[C@@H](C3)[C@@H]24)cc1	D3 antag -68
COCCN(C)C(=O)c1cnn(-c2nccc(-c3cc(OC)ccc3OC)n2)c1C	none (no result: Nrf2 activator, D3 ag, D3 antag)
COc1ccc(S(=O)(=O)N(CCCN2CCOCC2)Cc2ccc(OC)c(OC)c2)cc1	D3 antag -69.4
COc1ccccc1C(=O)COC(=O)COc1cccc2c1OC(C)(C)C2	D3 antag -66
CC(NC(=O)C1CCCN(S(=O)(=O)c2cccc3nonc23)C1)c1ccccc1 (configuration not stated)	D3 antag -61
N/C(=N\OC(=O)c1ccco1)c1cccc([N+](=O)[O-])c1	Nrf2 activator 14µM
Cc1cccnc1C(NC(=O)C1CCN(CCOc2ccc(Cl)cc2Cl)CC1)c1ccc(Cl)cc1 (configuration not stated)	D3 ag 41
O=C(O)CCS(=O)(=O)c1nc(-c2cccs2)cc(C(F)(F)F)n1	Nrf2 activator inconclusive
C/C(N)=N\S(=O)(=O)c1ccc(Cl)cc1	none
O=C(NCCCc1nc2ccccc2n1CCCOc1ccccc1)C1CCCCC1	none (no result: Nrf2 activator, D3 ag, D3 antag)
COc1cc(-c2nnc(NC(=O)CCS(=O)(=O)c3ccccc3)o2)cc(OC)c1OC	Nrf2 activator 11µM, Glioma ERSR ind inconclusive
CC(C)CCC[C@@H](C)[C@H]1CC[C@H]2[C@@H]3CC=C4CC(O)CC[C@]4(C)[C@H]3CC[C@]12C (some centres not stated)	none (no result: Nrf2 activator, D3 ag, D3 antag)
Cc1cccc(C)c1OCC(=O)N1CCC(c2nc3ccccc3o2)CC1	none (no result: D3 antag)
c1ccc(OCc2nn3c(-c4n[nH]c5c4CCC5)nnc3s2)cc1	D3 antag -52
O=C1/C(=C/c2cccc(Br)c2)SC(=S)N1CCC(=O)N(CCO)c1ccccc1	Nrf2 activator 13µM
COc1ccc(NC(=O)CNS(=O)(=O)c2ccc(Cl)cc2)cc1OC	none
Cc1c(Cl)cccc1NC(=O)CN1CCC(C(O)(c2ccccc2)c2ccccc2)CC1	D3 antag -62
